CD11b adhes enh – CD11b/CD18-fibrinogen binding enhancement | K562 CD11b/CD18 adhesion to fibrinogen, ATPlite luminescence | hit rate 0.07% among 93,000 | activation, % at 10 µM;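 active = 10 µM primary screen giving 50% or more activity, confirmed by 40% or more on retest at that dose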
FAK blocker – inhibitors of human focal adhesion kinase | AID 727 | Q05397 | biochemical FAK kinase activity assay | hit rate 0.84% among 97,000 | inhibition, %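 (tested at 7 µM)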;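 note: 0% = DMSO and 100% = reference compound high control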
ERb coact inh – blocks coactivator binding to human estrogen receptor beta | Q92731 | TR-FRET ER-beta LBD / SRC1-Cy5 peptide binding; receptor agonist-loaded with 1 µM estradiol | inhibition, % at 25.6 µM | hit rate 1.3% among 86,000 | AID 633;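 active = compounds whose percent inhibition of the receptor-coactivator binding signal exceeds about 50% in the single-dose screen, limit read from the data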;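 note: 0% = receptor plus peptide wells without compound and 100% = peptide-only wells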
Target sequence (Q92731 whole entry, looked up, the tested form may be a part): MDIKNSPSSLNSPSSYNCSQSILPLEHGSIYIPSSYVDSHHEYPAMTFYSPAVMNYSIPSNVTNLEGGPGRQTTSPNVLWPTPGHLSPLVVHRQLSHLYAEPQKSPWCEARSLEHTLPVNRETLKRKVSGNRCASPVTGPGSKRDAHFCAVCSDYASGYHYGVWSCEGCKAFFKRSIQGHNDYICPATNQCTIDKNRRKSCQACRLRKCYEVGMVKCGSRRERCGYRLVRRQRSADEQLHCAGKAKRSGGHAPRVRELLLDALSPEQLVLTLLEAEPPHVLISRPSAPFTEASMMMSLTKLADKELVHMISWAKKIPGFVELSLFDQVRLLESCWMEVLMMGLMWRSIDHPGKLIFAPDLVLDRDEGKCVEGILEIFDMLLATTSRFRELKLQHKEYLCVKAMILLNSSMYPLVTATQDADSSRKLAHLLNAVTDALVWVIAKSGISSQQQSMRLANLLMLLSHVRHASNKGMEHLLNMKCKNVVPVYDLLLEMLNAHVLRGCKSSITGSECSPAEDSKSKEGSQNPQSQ
Mac1 fbg inh – CD11b/CD18-fibrinogen binding inhibition. P05107+P11215. K562 CD11b/CD18 adhesion to fibrinogen, ATPlite luminescence; Mn2+ added to activate the integrin. inhibition, % at 10 µM. hit rate 0.54% among 93,000. AID 1497;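 active = primary inhibition of 50% or more at 10 µM, then 40% or more on retest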
ERa SRC1 pot – enhances coactivator binding to human estrogen receptor alpha; hit rate 1.3% among 86,000; coactivator binding (% of control), % at 25.6 µM; TR-FRET ERalpha-LBD/SRC-Cy5 coactivator binding, 2 h; 100 = basal binding, no effect; in the data active = activity above about 200%;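 note: binding measured in presence of low estradiol as agonist stimulus; 0% = peptide alone without receptor and 100% = receptor with peptide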
ERa coact inh – blocks coactivator binding to human estrogen receptor alpha; inhibition, % at 25.6 µM; P03372; hit rate 1.7% among 86,000; TR-FRET ER-alpha LBD / SRC-1 peptide, estradiol-bound; in the data active = inhibition above about 50%;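 note: 0% = receptor plus peptide control and 100% = peptide only without receptor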
FAK inh confirm – confirmation of human focal adhesion kinase (FAK) inhibitors; shares compounds with FAK blocker; FAK kinase biochemical inhibition assay; inhibition, % at 7 µM; hit rate 28% among 750; AID 794
An asterisk follows results filed as active; · = no result shown; [ ] = remark or other dose. A selection: hits, their analogues and other compounds. The true share with any hit is near 3.5%. Cut-off read from the data, not from the text of the source, unless noted: active = inhibition above about 19%; inactive = the rest.

SMILES | CD11b adhes enh | FAK blocker | ERb coact inh | Mac1 fbg inh | ERa SRC1 pot | ERa coact inh | others
CCOP(=O)(OCC)C(NC(=O)c1cccc2ccccc12)C(Cl)(Cl)Cl (stereo not given) | 1 | · | · | 15 | · | ·
Cc1ccc2cccc(OC(=O)N3CCCC3)c2n1 | 10 | -1 | -7 | -26 | 108 | -14
C[C@H]1CCC[C@@H](O)CCC/C=C/c2cc(O)cc(O)c2C(=O)O1 | 0 | 7 | 7 | -7 | 466* | 3
CC(C)CNC(=O)c1c(N)n(Cc2ccc3c(c2)OCO3)c2nc3ccccc3nc12 | 0 | 31* | -19 | -3 | 118 | 29 | FAK inh confirm=0
O=C1NC(=O)C(=Cc2cn(CCOc3ccc4c(c3)OCO4)c3ccccc23)C(=O)N1 | 69 | 3 | 60*[fluorescence artefact?] | -43 | 131 | 84*[fluorescence artefact?]
CCOc1ccccc1-n1c(O)c(C=NCc2ccc3c(c2)OCO3)c(=O)[nH]c1=O | 1 | -3 | -19 | -8 | 100 | -26
COC(=NC1CCCC1)C(O)c1c[nH]c2ccccc12 (stereo not given) | · | 1 | 4 | · | 129 | -8
O=C(N/N=C/c1c(O)n(CCC2=CCCCC2)c(=O)[nH]c1=O)c1ccccc1 | -1 | · | · | 11 | · | ·
Cc1ccccc1NP(=O)(Oc1ccccc1F)Oc1ccccc1F | 5 | · | · | 21 | · | ·
C=CCN1C(=O)C2(C(C(=O)OCC)=C(N)Oc3ccccc32)c2c1c1ccccc1oc2=O (stereo not given) | -1 | 1 | 9 | 34 | 97 | 5
O/N=C/c1c[nH]c2ccccc12 | 0 | 38* | -18 | -10 | 115 | -19 | FAK inh confirm=11
Nc1ccccc1N=Cc1c(O)n(CCC2=CCCCC2)c(=O)[nH]c1=O | 3 | -2 | 30 | 7 | 140 | 57*
COc1ccc2c(c1)c(C(=O)O)c(C)n2CC(C)C | -1 | 10 | 3 | 0 | 95 | 4
O=c1[nH]c(=O)n(CCC2=CCCCC2)c(O)c1C=Nc1cccc(F)c1 | · | -7 | 10 | · | 254* | 20
COCCNC(=O)c1c(N)n(CCC(C)C)c2nc3ccccc3nc12 | 4 | 26* | 3 | 0 | 91 | 2 | FAK inh confirm=2
CC(C)CCn1c(N)c(C(=O)NCc2cccs2)c2nc3ccccc3nc21 | -2 | 23* | 16 | 22 | 96 | 3 | FAK inh confirm=-3
COc1ccc(NP(=O)(Nc2ccc(OC)cc2)Oc2ccccc2)cc1 | 0 | · | · | 3 | · | ·
CCc1nc(N2CCNCC2)c(C#N)c2c1CSC(C)(C)C2 | -1 | · | -9 | 4 | 98 | -4
C=CCN(CC=C)Cc1c[nH]c2ccccc12 | -3 | 5 | · | 5 | · | ·
Nc1ccnn1C1CCNCC1 | 5 | 5 | 95*[fluorescence artefact?] | -38 | 43 | 96*[fluorescence artefact?]
Cc1nc2c(=O)n(C)c(=O)nc-2n(C)n1 | · | 68* | -8 | · | 108 | -8
COc1cc(N2CCOCC2)ccc1C=C1C(=O)NC(=O)NC1=O | 2 | · | · | · | · | ·
Cc1nn(C)c(C)c1/C=C1/CC2C3CC=C4CC(O)CCC4(C)C3CCC2(C)C1=O (stereo not given) | · | 1 | 7 | · | 81 | 6
CC1CCN(S(=O)(=O)c2ccc(NN=C(C#N)C#N)cc2)CC1 | -9 | -1 | · | 98* | · | ·
CCn1ncc(/C=C2/CC3C4CC=C5CC(O)CCC5(C)C4CCC3(C)C2=O)c1C (stereo not given) | · | 0 | 7 | · | 542*[fluorescence artefact?] | -32
SMILES | CD11b adhes enh | FAK blocker | ERb coact inh | Mac1 fbg inh | ERa SRC1 pot | ERa coact inh | others
Cc1ccc(-n2c(C)cc(/C=C3/C(=O)NC(=O)N(Cc4ccco4)C3=O)c2C)cc1 | -4 | · | · | 13 | · | ·
CC(N=Cc1c(O)[nH]c(=O)[nH]c1=O)c1ccccc1 (stereo not given) | 1 | 0 | 7 | -25 | 90 | 8
O=C1C(=O)c2ccccc2-c2ccccc21 | -7 | 59* | · | 60* | · | · | FAK inh confirm=59*
CCN1CC2(COC(=O)c3ccccc3N)CCC(OC)C34C5CC6C(OC)CC(O)(C5C6OC)C(O)(C(OC)C23)C14 (stereo not given) | -4 | -1 | · | 2 | · | ·
CC[C@@H](CO)NC(=O)[C@@H]1C=C2c3cccc4c3c(cn4C)C[C@H]2N(C)C1 | · | · | 51*[fluorescence artefact?] | · | 43 | 27
Cc1ccc(S(=O)(=O)Cc2ccc(C(=O)N3CCC4(CC3)OCCO4)o2)cc1 | 8 | 1 | 56* | -1 | 49 | 51*
O=C(Oc1c(Cl)cc(Cl)c2ccccc12)N1CCCCC1 | -5 | 0 | 18 | 56* | 104 | -4
C[N+]1=C(/C=C/Nc2ccccc2)C(C)(C)c2ccccc21 | 1 | · | · | 28 | · | ·
CCCCNC(=O)c1c(N)n(CCCOC)c2nc3ccccc3nc12 | -1 | · | · | 1 | · | ·
COc1ccc(CC2C(=O)NC(=O)N(c3ccccc3)C2=O)c(OC)c1 (stereo not given) | 0 | -2 | 4 | 30 | 121 | -6
CCCCn1c(C)c(C(=O)O)c2cc(OC)ccc21 | -1 | 32* | 2 | 5 | 79 | 3 | FAK inh confirm=11
CCC1=C(C)C(N2CCOCC2)=NP(N2CCOCC2)(N2CCOCC2)=N1 | -2 | 2 | 23 | -4 | 111 | 3
CC(=O)C1(c2ccccc2)CCNCC1 | -3 | 1 | 1 | 1 | 102 | -3
Cc1cc(/C=C2/C(=O)NC(=O)N(c3ccccc3)C2=O)c(C)n1-c1ccc(F)cc1 | · | -3 | 43 | · | 110 | 52*
O=c1[nH]c(=O)n(CCc2ccccc2)c(O)c1C=NCc1ccc2c(c1)OCO2 | 6 | 14 | 36 | 0 | 267*[fluorescence artefact?] | 55*[fluorescence artefact?]
COc1ccc(Cn2c(N)c(C(=O)NCc3ccco3)c3nc4ccccc4nc32)cc1OC | -3 | 34* | 25 | -3 | 48 | 23 | FAK inh confirm=0
N#Cc1c(/N=C/c2c(O)n(Cc3ccco3)c(=O)[nH]c2=O)sc2c1CCCC2 | · | 1 | 75* | · | 86 | 45
CCC(C(=O)N1CCC2(CC1)OCCO2)c1ccccc1 (stereo not given) | · | 1 | -8 | · | 96 | -8
COc1ccc(P2(=O)Nc3ccccc3N2)cc1 | · | 40* | 22 | · | 74 | 10 | FAK inh confirm=14
Nc1c(C(=O)NC2CCCC2)c2nc3ccccc3nc2n1CC1CCCO1 (stereo not given) | 0 | 36* | 14 | -1 | 66 | 14 | FAK inh confirm=0
Cc1cc(N2C(=O)C3CCCN3C2c2ccccc2)no1 (stereo not given) | -2 | -1 | -6 | 13 | 118 | -3

Screens from PubChem.
